HCV inhibitor – inhibitors of hepatitis C virus infection | Huh7.5.1 HCVcc-Cre infection, luciferase reporter, 44 h | Potency, µM (doses to about 41.8 µM), hits mostly inhibitors | 340,000 tested, 3.4% active | AID 651820
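Reporter virus HCVcc-Cre (~0.5 moi) infects cells exposed to compound; seeding density 1,000 cells/well with 4 h settling beforehand. Luminescence, 15 sec read, taken 44 h post-infection following a 15 min RT substrate incubation.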
SARS PLpro yeast – blocks SARS-CoV papain-like protease in a yeast assay | S. cerevisiae expressing SARS-CoV PLpro, growth rescue | Potency, µM (highest dose often 32.9 µM), usual class: activators | 330,000 tested, 0.19% active | AID 485353; calls by dose curve; further: nearly all actives have a fitted effect of over 55% in size
Pf growth 48h – P. falciparum growth inhibition at 48 hours (one generation). AID 504832. 310,000 tested, 5.9% active. P. falciparum luciferase growth in erythrocytes, 48 h. Potency, µM (doses to about 28.7 µM), hits mostly inhibitors
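Parasite viability was followed by luminescence of a genomically integrated firefly luciferase. Cultures held 0.1% parasitemia at 2% hematocrit (final), incubated under 5% CO2 at 37 C.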
Sm TGR block – inhibitors of Schistosoma mansoni thioredoxin glutathione reductase; purified TGR, DTNB reduction, TNB absorbance 405 nm; Potency, µM (highest dose often 114 µM), hits mostly inhibitors; 360,000 tested, 3% active; further: nearly all actives have a fitted effect of over 60% in size
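First, TGR (20 nM dispensed) and NADPH were mixed with compound. Second, a 15 min room-temperature incubation followed. Third, further NADPH and then DTNB were added to start the reaction. Finally, TNB absorbance was monitored kinetically.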
Pf growth 96h – inhibits malaria parasite growth, 96 h; Potency, µM (titrated, usually from 28.7 µM), actives largely listed as inhibitors; 320,000 tested, 6.9% active; P. falciparum luciferase reporter growth, 96 h
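P. falciparum expressing integrated firefly luciferase, in erythrocytes at 2% hematocrit, 0.05% parasitemia, incubated with compounds 96 h at 37 C, 5% CO2. Growth inhibition read as loss of luminescence; two-generation exposure targets delayed-death apicoplast inhibitors.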
HCMV antiviral – inhibitors of human cytomegalovirus; HFF cells, HCMV-luciferase reporter, 72 h; active compounds read low; activity change, negative = inhibition, % at 57.5 µM; 410,000 tested, 4.5% active; AID 1259415; in the data active means activity change below about -60%; inconclusive means no clear call, values can overlap the other calls; inactive means above about -39%
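Luciferase read-out from HCMV-luciferase-infected HFFs (MOI 1 PFU/cell) 72 h post infection at 37C; compounds added after 16 h cell attachment; activity normalized between buffer-only basal and Salinomycin (10uM) inhibitor controls.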
A number is an active result; [ ] = dose if it differs, or a comment. Sampled rows, rich in hits. Any-hit rate of the full collection: about 15%. Unless noted, the call rests on the fitted dose curve; in most records, active means well fitted curve in the direction sought with a large enough effect; inconclusive means small, poorly fitted or top-dose-only effect, or another doubt; inactive means no such curve, though single readings can be large; an effect the other way counts as inactive or inconclusive.

What do the screens show for `CCc1cccc(NC(=O)CCn2nc(C)cc2C)c1`?
Sm TGR block: inactive; HCMV antiviral: inactive

What do the screens show for `CC[C@H](C)[C@H]1CNC(=O)C(=O)N1CC1CCN(CCc2ccccc2)CC1`?
HCV inhibitor: inactive; HCMV antiviral: inactive

How did CCN(CC)c1ccc(/C=N/NC(=O)c2nnn(-c3nonc3N)c2CN(C)C2CCCCC2)cc1 do in these assays?
HCMV antiviral: inactive

What do the screens show for `Cc1ccccc1NC(=O)c1ccc(F)c(S(=O)(=O)NCC2CCCO2)c1` (centres undefined)?
HCV inhibitor: inactive; SARS PLpro yeast: inactive; Pf growth 48h: inactive; Sm TGR block: inconclusive; Pf growth 96h: inactive; HCMV antiviral: inactive

Results for CCCCCc1c(C)nc(N2CCc3ccccc32)[nH]c1=O ?
HCV inhibitor: inactive; SARS PLpro yeast: inactive; Pf growth 48h: 9.28µM; Sm TGR block: inactive; Pf growth 96h: inactive; HCMV antiviral: inactive

Results for CC1(C)CC(=O)c2sc(NS(C)(=O)=O)nc2C1 ?
HCV inhibitor: inactive; Pf growth 48h: inactive; Sm TGR block: inactive; Pf growth 96h: inactive; HCMV antiviral: inactive

How did Cc1c(C(=O)Nc2ccc(-c3nc4cc(Cl)ccc4o3)cc2)oc2ccccc12 do in these assays?
Sm TGR block: inactive; HCMV antiviral: inactive

How did CCN(CCCNC(=O)Cn1cc2c(n1)CCCC2)c1cccc(C)c1 do in these assays?
HCV inhibitor: inactive; SARS PLpro yeast: inactive; Pf growth 48h: inactive; Sm TGR block: inactive; Pf growth 96h: 13µM; HCMV antiviral: inactive

What do the screens show for `O=C1C(N2CCOCC2)=C(n2nnc3ccccc32)C(=O)c2ccccc21`?
HCV inhibitor: 7.08µM; SARS PLpro yeast: inactive; Sm TGR block: inconclusive; Pf growth 96h: 2.33µM; HCMV antiviral: -100.4

What do the screens show for `OCC1(Cc2ccccc2Cl)CCN(C/C=C/c2ccccc2)CC1`?
HCV inhibitor: inconclusive; SARS PLpro yeast: inactive; Pf growth 48h: 12µM; Sm TGR block: inactive; Pf growth 96h: inactive; HCMV antiviral: inactive

What do the screens show for `COc1ccc(C)cc1S(=O)(=O)NCCN1CCOCC1`?
HCV inhibitor: inactive; SARS PLpro yeast: inactive; Pf growth 48h: inactive[0.00184 µM]; Sm TGR block: inconclusive; Pf growth 96h: inconclusive; HCMV antiviral: inactive

What do the screens show for `C=CCN1C(c2cccc(C(F)(F)F)c2)=CS/C1=C(/C#N)c1nnc(N2CCOCC2)n1-c1ccccc1`?
HCV inhibitor: inconclusive; SARS PLpro yeast: inactive; Pf growth 48h: 10.4µM; Sm TGR block: inactive; Pf growth 96h: 11.7µM; HCMV antiviral: inconclusive

Results for Cc1cccn2c(=O)nc(SCC(=O)c3ccccc3)nc12 ?
HCV inhibitor: inactive; Pf growth 48h: inactive; Sm TGR block: inactive; Pf growth 96h: inactive; HCMV antiviral: inactive

Results for O=C(Nc1ccc(F)cc1Cl)C1CCN(c2ncnc3c2nc2n3CCCCC2)CC1 ?
Sm TGR block: inactive; HCMV antiviral: inactive

How did O=C(NC(=S)NC1C2CC3CC(C2)CC1C3)c1ccccc1 (centres undefined) do in these assays?
HCV inhibitor: inactive; SARS PLpro yeast: inactive; Pf growth 48h: inactive; Sm TGR block: inconclusive; Pf growth 96h: 10µM; HCMV antiviral: inactive

How did O=C(NC1CC1)c1ccc2c(c1)S(=O)(=O)c1cc(Cl)ccc1C2=O do in these assays?
HCV inhibitor: inactive; SARS PLpro yeast: inactive; Pf growth 48h: inactive; Sm TGR block: inactive; Pf growth 96h: inactive; HCMV antiviral: inactive

How did O=C(NCc1ccco1)C(c1cccs1)N(Cc1ccccc1)C(=O)Cn1nnc2ccccc21 (centres undefined) do in these assays?
HCV inhibitor: inactive; SARS PLpro yeast: inactive; Pf growth 48h: inconclusive; Sm TGR block: inactive; Pf growth 96h: inconclusive; HCMV antiviral: -62.4

What do the screens show for `COCCCN(C(=O)c1ccc2ccccc2n1)c1c(N)n(Cc2ccccc2)c(=O)[nH]c1=O`?
HCV inhibitor: inactive; SARS PLpro yeast: inactive; Pf growth 48h: inactive; Sm TGR block: inactive; Pf growth 96h: inactive; HCMV antiviral: inactive

What do the screens show for `CC(=O)Nc1ccc(-c2ccnc3c2CC(C(=O)Nc2cccnc2)O3)cc1` (centres undefined)?
HCMV antiviral: inactive

Results for N#Cc1nc(-c2cccc3ccccc23)oc1NCC1CCCO1 (centres undefined) ?
HCV inhibitor: inconclusive; SARS PLpro yeast: inactive; Pf growth 48h: inactive; Sm TGR block: inactive; Pf growth 96h: inactive; HCMV antiviral: -67

Results for COc1ccc(S(=O)(=O)Nc2ccc3c(c2)C(=O)N([C@H](C)CO)C[C@H](C)[C@@H](CN(C)S(=O)(=O)c2cn(C)cn2)OCCCC[C@H](C)O3)cc1 ?
HCMV antiviral: inactive

How did CCOC(=O)N1CCN(C(=O)CN(c2ccccc2)S(C)(=O)=O)CC1 do in these assays?
HCV inhibitor: inactive; SARS PLpro yeast: inactive; Pf growth 48h: inactive; Pf growth 96h: inactive; HCMV antiviral: inactive

Results for O=c1c(NCCc2ccc(Cl)cc2)nccn1-c1ccccc1 ?
Sm TGR block: inactive; HCMV antiviral: inactive

Results for Cc1ccc(NC(=O)OC(C)N2CCCCC2)cc1NC(=O)OC(C)N1CCCCC1 (centres undefined) ?
HCV inhibitor: 25.1µM; HCMV antiviral: inactive

Results for CC1(c2nc3ccccc3[nH]2)CCC(=O)N1C1CC1 (centres undefined) ?
HCMV antiviral: inactive

What do the screens show for `CCOC(=O)/C(C#N)=C/c1c(N2CCN(c3ccc(OC)cc3)CC2)nc2c(C)cccn2c1=O`?
HCV inhibitor: inconclusive; SARS PLpro yeast: inactive; Pf growth 48h: 9.3µM; Sm TGR block: inactive; Pf growth 96h: 12µM; HCMV antiviral: inactive

Results for O=S(=O)(NCC1CCCO1)c1ccc(-c2ccc(Cl)cc2)cc1 (centres undefined) ?
HCV inhibitor: inconclusive; SARS PLpro yeast: inactive; Pf growth 48h: inactive; Sm TGR block: inactive; Pf growth 96h: inactive; HCMV antiviral: -60

How did O=[N+]([O-])c1ccc(N2CCN(CCOc3nonc3-c3ccccc3)CC2)c(Cl)c1 do in these assays?
HCV inhibitor: 6.31µM; SARS PLpro yeast: inactive; Pf growth 48h: inactive; Sm TGR block: inactive; Pf growth 96h: inconclusive; HCMV antiviral: inactive

How did Clc1ccccc1Cn1c(/C=C/c2ccco2)nc2ccccc21 do in these assays?
HCV inhibitor: inconclusive; SARS PLpro yeast: inactive; Pf growth 48h: inconclusive; Sm TGR block: 31.6µM; Pf growth 96h: inconclusive; HCMV antiviral: inactive

What do the screens show for `COc1cc(NC(=O)CNc2cccc(S(=O)(=O)N3CCCC3)c2)cc(OC)c1`?
HCV inhibitor: inconclusive; SARS PLpro yeast: inactive; Pf growth 48h: inconclusive; Sm TGR block: inactive; Pf growth 96h: inconclusive; HCMV antiviral: inactive

Screens as filed in PubChem BioAssay.
